PubChem BioAssay (NCI)
This is part of a sample that, as a whole, favours compounds with a hit. Of some 79,000 tested, about 15% had one in any assay. A number with no mark means an inactive call. Calls of active or inactive are those of the source. No stated cut-off is given here; in the data, active means growth inhibition above about 70%; inactive means the rest.

Columns and labels:
[1] = NCI Yeast Anticancer Drug Screen. Data for the rad50 strain (AID 155);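 further: 0% = growth of vehicle-only cultures of the same strain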; details: S. cerevisiae rad50 strain growth inhibition, active compounds read high
In short: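 Compounds were tested on a yeast strain with an engineered DNA damage repair alteration; the reported value is growth inhibition normalised to vehicle treatment.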

[2] = NCI Yeast Anticancer Drug Screen. Data for the mec2-1 strain (AID 157); details: S. cerevisiae mec2-1 strain, active compounds read high
In short: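 Mutant yeast (mec2-1) grown with compound; growth inhibition relative to vehicle control reported.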

[3] = NCI Yeast Anticancer Drug Screen. Data for the sgs1 mgt1 strain (AID 161);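 further: 0% = growth of cultures given vehicle only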; details: S. cerevisiae sgs1 mgt1 strain, active compounds read high
In short: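 Growth of a repair-deficient yeast mutant was monitored after compound treatment and expressed as inhibition relative to vehicle-treated cultures.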

[4] = NCI Yeast Anticancer Drug Screen. Data for the cln2 rad14 strain (AID 165);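 further: 0% = growth equal to vehicle treated cultures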; details: S. cerevisiae cln2 rad14 strain, active compounds read high
In short: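 Readout is yeast growth inhibition versus vehicle-treated controls, using a strain with cln2 and rad14 alterations exposed to compound.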

[5] = NCI Yeast Anticancer Drug Screen. Data for the bub3 strain (AID 167); details: S. cerevisiae bub3 mutant strain, active compounds read high
In short: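 Growth of a checkpoint-deficient yeast mutant is measured after compound exposure. Values represent inhibition relative to vehicle.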

[6] = NCI Yeast Anticancer Drug Screen. Data for the mlh1 rad18 strain (AID 175); details: S. cerevisiae mlh1 rad18 strain growth inhibition, active compounds read high
In short: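 Genetically defined yeast (DNA repair-deficient) exposed to compounds; growth inhibition determined relative to vehicle.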

[7] = at 5.0 µM (retest, dose inferred, filed as 0.5)
[8] = at 50.0 µM (retest, dose inferred, filed as 5.0)

Compound	growth inhibition [1, 7]	growth inhibition [1, 8]	growth inhibition ([1]; at 50.0 µM)	growth inhibition [2, 7]	growth inhibition [2, 8]	growth inhibition ([2]; at 50.0 µM)	growth inhibition [3, 7]	growth inhibition [3, 8]	growth inhibition ([3]; at 50.0 µM)	growth inhibition [4, 7]	growth inhibition [4, 8]	growth inhibition ([4]; at 50.0 µM)	growth inhibition [5, 7]	growth inhibition [5, 8]	growth inhibition ([5]; at 50.0 µM)	growth inhibition [6, 7]	growth inhibition [6, 8]	growth inhibition ([6]; at 50.0 µM)
CC(=O)NC1C(=O)CC(c2ccccc2)N(C)C1c1ccccc1 (configuration not stated)	2%	2%	7.55%	2%	6%	6.55%	-2%	1%	25.3%	4%	0%	36.1%	2%	3%	18%	1%	-7%	31.7%
C=C(c1ccc2nc(NC(=O)OC)[nH]c2c1)c1cccs1	-4%	47%	61.3%	-7%	88% (active)	93.2% (active)	-4%	72% (active)	91.8% (active)	-9%	18%	41.1%	-3%	84% (active)	90.5% (active)	-9%	92% (active)	95% (active)
CCOC(=O)C1(C#N)C(=O)CSC1=Nc1ccccc1Cl (configuration not stated)	-7%	-14%	-5.95%	-16%	-11%	-8.75%	-4%	-2%	25%	13%	17%	-9.95%	-14%	-10%	18.4%	-33%	-54%	-3.4%
Oc1ccccc1C1N(Cc2ccc(Cl)cc2)CCN1Cc1ccc(Cl)cc1	7%	57%	18.2%	7%	58%	17.6%	20%	93% (active)	46.5%	14%	58%	62.6%	22%	81% (active)	16.4%	22%	70% (active)	18.4%
Cc1c(Cl)ccc(O)c1[N+](=O)[O-]	2%	87% (active)	91.6% (active)	2%	86% (active)	91.7% (active)	3%	82% (active)	96.1% (active)	2%	75% (active)	84.8% (active)	5%	93% (active)	88.8% (active)	-1%	97% (active)	94% (active)
CN(C)CC(CN1CCCC1)C(=O)c1ccccc1 (configuration not stated)	13%	24%	56.6%	-2%	36%	41.4%	13%	32%	66.5%	26%	33%	11.2%	6%	39%	65.5%	15%	32%	75.2% (active)
COc1c2c(cc3c1c(=O)c1ccccc1n3C)OCO2	-12%	26%	61.5%	-4%	1%	33.9%	-5%	14%	40.5%	18%	5%	-45.8%	2%	0%	25.4%	-29%	22%	62.8%
O=C(Nc1cccc(C(F)(F)F)c1)O/N=C(/Cl)CCl	3%	100% (active)	88.5% (active)	-19%	100% (active)	91.7% (active)	-51%	99% (active)	84.7% (active)	-8%	100% (active)	90.5% (active)	-38%	100% (active)	88.8% (active)	-9%	100% (active)	84.2% (active)
O=C1/C(=C/c2ccc(Cl)cc2)CSC/C1=C\c1ccc(Cl)cc1	23%	37%	2.35%	12%	37%	4%	19%	53%	9.35%	18%	34%	-2.2%	25%	62%	5.55%	16%	42%	-9.1%
COC(=O)[C@@]12OC[C@]34[C@H]([C@@H](O)[C@@H]1O)[C@@]1(C)CC(=O)C(O)=C(C)[C@@H]1C[C@H]3OC(=O)[C@H](OC(=O)C(Cc1ccccc1)NC(=O)OC(C)(C)C)[C@@H]24 (some centres not stated)	24%	73% (active)	85.8% (active)	26%	68%	79.2% (active)	27%	82% (active)	86.8% (active)	33%	78% (active)	85.9% (active)	31%	80% (active)	83.3% (active)	3%	58%	-65.6%
Cc1c2ccnc(-c3ccc(F)cc3)c2cc2c1[nH]c1ccccc12	-3%	1%	-0.35%	-14%	15%	-14.4%	-26%	48%	65.8%	7%	17%	-35.9%	-2%	1%	-17.1%	-3%	11%	-5.15%
c1ccc([P+](c2ccccc2)(c2ccccc2)C2CCCC2)cc1	-18%	7%	96.8% (active)	-13%	15%	97.5% (active)	-13%	40%	97.6% (active)	-3%	-1%	98.3% (active)	0%	-1%	95.5% (active)	11%	32%	98.5% (active)
COc1cc(C2c3cc4c(cc3[C@@H](OCCN)[C@H]3COC(=O)C23)OCO4)cc(OC)c1O (some centres not stated)	47%	93% (active)	52.2%	11%	55%	77.2% (active)	29%	63%	69.5%	29%	28%	49.6%	24%	44%	49.5%	19%	68%	80.7% (active)
Cc1ccc2c(c1C)-c1c(ccc(C)c1C)C(=O)C2=O	13%	98% (active)	99.3% (active)	35%	99% (active)	99.4% (active)	5%	99% (active)	99.7% (active)	-14%	98% (active)	99.6% (active)	46%	98% (active)	99.5% (active)	75% (active)	99% (active)	99.5% (active)
COc1ccc2c(c1)[n+]([O-])c(-c1ccc(Cl)c(Cl)c1)c(N)[n+]2[O-]	23%	98% (active)	99.5% (active)	26%	99% (active)	99.5% (active)	29%	99% (active)	99.7% (active)	38%	98% (active)	99.3% (active)	76% (active)	99% (active)	99.6% (active)	71% (active)	99% (active)	99.4% (active)
O=C(O)/C(Cl)=C(/Cl)C(=O)Nc1cccc(Cl)c1	45%	98% (active)	90.9% (active)	50%	100% (active)	86.2% (active)	42%	100% (active)	88.6% (active)	32%	99% (active)	89.1% (active)	63%	99% (active)	89.9% (active)	50%	99% (active)	92.4% (active)
CCCC(=O)N(C(=O)CCC)C1=C(Cl)C(=O)c2ccccc2C1=O	55%	64%	29.9%	95% (active)	95% (active)	83.1% (active)	56%	72% (active)	75.1% (active)	33%	65%	74.2% (active)	91% (active)	98% (active)	87.4% (active)	48%	64%	86.6% (active)
COc1ccc(OC)c2c(=S)c3ccccc3[nH]c12	-1%	75% (active)	85.3% (active)	0%	44%	26.2%	-5%	43%	60.6%	-5%	-5%	40.6%	-6%	37%	60.2%	-5%	65%	91.1% (active)
N#CC(c1ccc(Cl)cc1)c1ccc([N+](=O)[O-])cc1 (configuration not stated)	-12%	52%	40.9%	-16%	37%	20.5%	2%	84% (active)	60.9%	-4%	53%	3.95%	2%	86% (active)	64.3%	-5%	88% (active)	45.5%
